This is an account of results in PubChem BioAssay (NCI).

This is part of a sample that, as a whole, favours compounds with a hit. Of some 83,000 tested, about 20% had one in any assay.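 How to read the values: 0–100, growth inhibition (40 = 60% inhibited); 0, no net growth; -100 to 0, cell death (-40 = 40% of starting cells died; -100 = all dead).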 Values without a mark were called inactive. Activity calls are given as the source filed them. Rule for the calls: active = growth percent below 10; inactive = the rest.

This test concerns UACC-257 melanoma. The test is described as follows: NCI-60 one-dose screen, 48 h (100 = growth as untreated, 0 = no growth, -100 = all killed). The following applies: 10 µM.
Turning to `COc1ccc(/C=C2\CCCC3=C2NC(N)=NC3c2ccc(OC)cc2)cc1` (stereo not given), the growth is 91.2%.

Regarding `CN(C)CCCOc1cccc(NC2=C(Cl)C(=O)C(Nc3cccc(OCCCN(C)C)c3)=C(Cl)C2=O)c1`, the growth was -90.1% (active).

As to `N#CC1=C(N)Oc2cc(N)ccc2C1c1cccnc1` (stereo not given), the growth was 109%.

Regarding `COc1cc(/C=C/c2cc(/C=C/c3ccc(O)c(OC)c3)n(C(=O)Nc3ccc(C)cc3)n2)ccc1O`, the growth was 4.8% (active).

As to `Cc1ccc(-n2nnnc2N)c(C)c1`, the growth is 108%.

Take `CCCCN(CCCC)C(=O)[C@H](CC)[C@@H]1CC[C@@H](C)[C@@H]([C@H](C)[C@@H](O)[C@@H](C)C(=O)[C@H](CC)C2O[C@]3(C=C[C@@H](O)[C@]4(CC[C@@](C)([C@H]5CC[C@](O)(CC)[C@H](C)O5)O4)O3)[C@H](C)C[C@@H]2C)O1` (stereo not given in full): the growth was 0.418% (active).

Regarding `COc1ccc2c(c1)C(=O)/C(=C/c1ccc([N+](=O)[O-])o1)O2`, the growth was -85.6% (active).

Take `Cc1ccc(S(=O)(=O)N(C)CCCCCC(=O)O)cc1`: the growth was 98.2%.

As to `NC1=NC(c2ccc(Cl)cc2)C2=C(N1)/C(=C/c1ccc(Cl)cc1)CCC2` (stereo not given), the growth is 79.4%.

Regarding `S=C(NCc1ccccc1)NCc1ccccc1`, the growth was 81.9%.

As for `COc1cc2cc(Oc3ccc(NC(=O)c4ccccc4)cc3)c(C)nc2cc1OC`, the growth is 95.2%.

As to `Cc1c(Cl)cccc1NC(=O)CN1CCOCC1`, the growth is 108%.

Take `C=CCN(CC=C)C(=O)[C@H](CC)[C@@H]1CC[C@@H](C)[C@@H]([C@H](C)[C@@H](O)[C@@H](C)C(=O)[C@H](CC)C2O[C@]3(C=CC(=O)[C@]4(CC[C@@](C)([C@H]5CC[C@](O)(CC)[C@H](C)O5)O4)O3)[C@H](C)C[C@@H]2C)O1` (stereo not given in full): the growth is 20.6%.

`CCN1CCN(CCC(=O)Nc2cccc(-n3cc(-c4ccncc4)c(-c4ccc(Cl)c(OC)c4)n3)c2)CC1`: the growth was -85.5% (active).

Turning to `Nc1ccn(Cc2nnc(CCC(=O)c3nc4ccccc4[nH]3)o2)c(=O)n1`, the growth is 101%.

As for `Cc1ccc2nc(Cl)c(-c3nc4ccccc4o3)cc2c1`, the growth is 108%.

Turning to `C/C=C/CSC(C)(C)C(=O)NC`, the growth is 92.2%.

Turning to `COc1cc2c(Nc3ccc(S(N)(=O)=O)cc3)ncnc2c(OC)c1OC`, the growth is 94.9%.

Take `CC(=O)OC1C=CC(OC(C)=O)O1` (stereo not given): the growth is 94%.

Consider `CC(=O)C1N=NCC1c1ccccc1` (stereo not given), for which the growth was 110%.

As to `O=C(CN(C1CCCCC1)C1CCCCC1)Nc1ccc(S(=O)(=O)c2ccc(NC(=O)CN(C3CCCCC3)C3CCCCC3)cc2)cc1`, the growth was -17.9% (active).

Turning to `Cc1c[nH]c(=O)n(Cc2nnc(CCC(=O)c3nc4ccccc4[nH]3)o2)c1=O`, the growth is 81.4%.

`O=C(CCn1cnc2c(cc(-c3ccccc3)n2-c2ccccc2)c1=O)Nc1ccc(F)cc1`: the growth is 86.2%.

In the case of `CN(C)CCOc1cccc(NC2=C(Cl)C(=O)C(Nc3cccc(OCCN(C)C)c3)=C(Cl)C2=O)c1`, the growth is -97.3% (active).

With `CN1CCN(CCC(=O)Nc2cccc(-n3cc(-c4ccncc4)c(-c4ccc(Cl)c(O)c4)n3)c2)CC1`, the growth was 46.3%.

On to `CC(=O)Nc1ccc(CC[C@H]2CCC/C=C/[C@@H]3C[C@H](O)C[C@H]3[C@H](O)/C=C/C(=O)O2)cc1`, for which the growth was -3.78% (active).

In the case of `CN(C)CCN(Cc1ccccc1)c1ccc2ccccc2n1`, the growth is 98%.

For the compound `C/C(=N\O)c1ccc(NC(=O)CSc2nnc(-c3ccccc3)n2-c2ccccc2)cc1`, the growth is 94.5%.

Take `CCC(CC)n1c(C)cc(=O)n1C(CC)CC`: the growth is 106%.

Turning to `CC[C@@H](C(=O)[C@H](C)[C@H](O)[C@@H](C)[C@H]1O[C@H]([C@@H](CC)C(=O)O)CC[C@H]1C)C1O[C@]2(C=C[C@@H](O)[C@]3(CC[C@@](C)([C@H]4CC[C@](O)(CC)[C@H](C)O4)O3)O2)[C@H](C)C[C@@H]1C` (stereo not given in full), the growth is 35.3%.

Consider `O=C(O)c1cc([N+](=O)[O-])ccc1Oc1ccccc1`, for which the growth is 96.8%.

As for `O=[N+]([O-])c1cccc(/C=N/NC(=S)NC23CC4CC(CC(C4)C2)C3)c1`, the growth is 76.4%.

For the compound `COc1cc(C(=O)n2nc(-c3cc(OC)c(OC)c(OC)c3)nc2N)cc(OC)c1OC`, the growth was 101%.

Turning to `COc1ccc(-c2n[nH]nc2-c2cc(OC)c(OC)c(OC)c2)cc1`, the growth was 69.1%.

Take `C=CCN(CC=C)C(=O)[C@H](CC)[C@@H]1CC[C@@H](C)[C@@H]([C@H](C)[C@@H](O)[C@@H](C)C(=O)[C@H](CC)C2O[C@]3(C=C[C@@H](O)[C@]4(CC[C@@](C)([C@H]5CC[C@](O)(CC)[C@H](C)O5)O4)O3)[C@H](C)C[C@@H]2C)O1` (stereo not given in full): the growth is 7.88% (active).

For the compound `O=C(Nc1cccc2c1CCCC2)c1cc2ccccc2cc1O`, the growth was 22.3%.

For `O=C1/C=C/[C@@H](O)[C@@H]2C[C@@H](O)C[C@H]2/C=C/CCC[C@H](CCc2ccc(NC(=S)Nc3ccc4c(c3)C(=O)OC43c4ccc(O)cc4Oc4cc(O)ccc43)cc2)O1`, the growth was 0.525% (active).

`COc1cc(/C=C/c2cc(/C=C/c3ccc(O)c(OC)c3)nc(N)n2)ccc1O`: the growth is -1.9% (active).

As for `CC(=O)Oc1cc(OC(C)=O)c2ccccc2c1OC(C)=O`, the growth was 81.4%.

Turning to `CCOc1ccccc1/C=N\N=C\c1ccccc1O`, the growth was 107%.
